Assay outcomes as filed in PubChem.
This is a sample that favours compounds with a hit; in the whole collection about 8.3% have one here.
HCMV antiviral: human cytomegalovirus inhibition | HFF cells, HCMV-luciferase reporter, 72 h; active compounds read low | activity change, negative = inhibition, % at 57.5 µM | actives 4.5% (n = 410,000) | AID 1259415; in the data active = activity change below about -60%; inconclusive = no clear call, values can overlap the other calls; inactive = above about -39%
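Cell-based, HFFs, 1000 cells/well, 16 h 37C; cpds in DMSO + HCMV-luc, MOI 1 PFU/cell; 72 h 37C; OneGlo luminescence after 5 min RT; norm. to buffer vs Salinomycin 10uM.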
FMDV inh: foot and mouth disease virus antiviral activity; FMDV antiviral cell-based qHTS; Potency, µM (highest dose often 57.9 µM), for the others: at the top dose activity change, negative = inhibition, hits mostly inhibitors; actives 1.2% (n = 410,000); AID 1159524; calls by dose curve; tested in HEK293T cells; also: read-out not given here; potency is read from the fitted curve at half-maximal effect; nearly all actives have a fitted effect of over 45% in size
Marburg entry inh: blocks Marburg virus binding to or entry into cells; Marburg virus pseudotyped entry inhibition, cell reporter; Potency, µM (doses to about 37.8 µM), without a hit: at the highest dose activity change, negative = inhibition, most hits filed as inhibitors; actives 1.8% (n = 300,000); AID 540276; calls by dose curve; tested in HEK293 cells; also: potency is read from the fitted curve at half-maximal effect
Lassa entry inh: Lassa virus entry inhibition | AID 540256 | Potency, µM (highest dose often 37.9 µM), for the others: at the highest dose activity change, negative = inhibition, hits mostly inhibitors | actives 1.2% (n = 300,000) | Lassa virus pseudotype entry inhibition, cell reporter; calls by dose curve; tested in HEK293 cells; also: potency is read from the fitted curve at half-maximal effect; nearly all actives have a fitted effect of over 50% in size
FBPA Giardia inh: inhibitors of Giardia lamblia fructose-1,6-bisphosphate aldolase; A8B2U2; purified Giardia FBPA; Potency, µM (titrated, usually from 59.6 µM), for inactives: top-dose activity, negative = inhibition, most hits filed as inhibitors; actives 0.71% (n = 290,000); AID 2451; also: potency is read from the fitted curve at half-maximal effect; nearly all actives have a fitted effect of over 55% in size
Target sequence (A8B2U2 whole entry, looked up): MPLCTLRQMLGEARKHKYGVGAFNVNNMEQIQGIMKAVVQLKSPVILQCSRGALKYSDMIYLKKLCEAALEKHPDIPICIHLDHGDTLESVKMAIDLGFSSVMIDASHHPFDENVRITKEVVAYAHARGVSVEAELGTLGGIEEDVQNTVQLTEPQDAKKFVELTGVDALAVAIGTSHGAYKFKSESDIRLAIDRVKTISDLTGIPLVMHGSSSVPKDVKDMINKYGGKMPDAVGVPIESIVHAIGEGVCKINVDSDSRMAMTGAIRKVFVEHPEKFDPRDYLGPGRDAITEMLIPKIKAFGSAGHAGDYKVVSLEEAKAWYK
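Giardia FBPA (40 nM reagent) was preincubated 10 min at RT with compound (up to 57.5 uM final), then substrate plus GAPDH/TPI/NAD/arsenate coupling system with diaphorase/resazurin was added; resorufin fluorescence (525/598 nm) was read after 20 min.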
HCV inhibitor: inhibitors of hepatitis C virus infection; Huh7.5.1 HCVcc-Cre infection, luciferase reporter, 44 h; Potency, µM (titrated, usually from 41.8 µM), inactives show at the highest dose activity change, negative = inhibition, most hits filed as inhibitors; actives 3.4% (n = 340,000); AID 651820; also: potency is read from the fitted curve at half-maximal effect
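Infectious HCV cell culture screen: compound-treated cells (1,000/well, pre-plated 4 h) are infected with HCVcc-Cre at roughly 0.5 moi and grown 44 h. Infection is quantified by luciferase signal after 15 min substrate incubation at room temperature.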
Active calls of the source: *; ? = inconclusive; . = no result given; [ ] = another dose, or the depositor's remark. Unless noted, calls follow the shape of the dose curve; as a rule, active = well fitted curve in the direction sought with a large enough effect; inconclusive = small, poorly fitted or top-dose-only effect, or another doubt; inactive = no such curve, though single readings can be large; an effect the other way counts as inactive or inconclusive. % is scaled to controls: 0 for no effect and ±100 for the full control effect.

SMILES | HCMV antiviral | FMDV inh | Marburg entry inh | Lassa entry inh | FBPA Giardia inh | HCV inhibitor
COc1cc(CN(C)CC2CCCN(CCc3cccc(C(F)(F)F)c3)C2)ccc1O (stereo unspecified) | -17 | -22% | ? | ? | 3% | 13µM*
COc1ccc(Cl)cc1NC(=O)C1CCN(S(=O)(=O)c2ccc3c(c2)CC(C)N3C(C)=O)CC1 (stereo unspecified) | -63* | ? | . | -8%[46.1 µM] | . | .
COc1ccc(-c2cc(CNC(=O)CCl)on2)cc1 | -63* | ? | ? | ? | 1% | ?
Cc1ccc(CCNS(=O)(=O)c2ccc3c(c2)CCN3C(=O)CCC(=O)O)cc1 | 22 | 17% | 15%[46.1 µM] | 3%[46.1 µM] | . | .
CN(C)CCNC(=S)Nc1ccc(-c2nc3ccccc3[nH]2)cc1 | 116 | 36% | ? | 8% | 0% | -20%
COc1ccc(CC(=O)NCCc2cn(C)c3ccccc23)cc1OC | -17 | . | . | . | . | .
CC(=O)c1ccc(Nc2nc3ccccc3nc2-n2nc(C)cc2C)cc1 | -27 | -15% | 10%[46.1 µM] | 21%[46.1 µM] | . | .
CCOC(=O)c1c(-c2ccccc2)c2cc(OC)ccc2n1CCCN(C)C | 7 | -13% | . | . | -23% | 14µM*
CCc1ccc(NC(=O)C2CCCN(S(=O)(=O)c3ccc4c(c3)CC(C)N4C(C)=O)C2)cc1 (stereo unspecified) | -30 | -2% | . | . | -2% | ?
CCCCCCN(C(=O)CCCCCN1C(=O)NC(c2cccc([N+](=O)[O-])c2)C(C(=O)OCc2ccccc2)=C1C)C(C(=O)NCCCC)c1ccc(OCC(=O)OC)c(C(=O)OC)c1 (stereo unspecified) | -74* | . | . | . | 6% | .
C[C@@H]1NS(=O)(=O)c2cccc(Cl)c2O[C@@H]1c1ccccc1 | -20 | . | . | . | . | .
Cc1cnc(Nc2nc3ccccc3o2)nc1C(=O)Nc1cccc(C(F)(F)F)c1 | -74* | 3% | -21% | 0% | 3% | 6.3µM*
CCCn1c(SCC(=O)c2ccc3c(c2)OCCO3)n[nH]c1=O | -19 | 41% | 1%[46.1 µM] | 1% | 4% | -12%
CC(=O)C(Sc1ccc2nnc(-c3ccncc3)n2n1)C(C)=O | -62* | -20% | . | . | -25% | -3%
Cc1ccc(NC(=S)Nc2ccc(C(C)C)cc2)cc1S(=O)(=O)N1CCCCCC1 | -99* | 0% | ? | ? | -3% | 6.3µM*
CC(=O)Nc1nc2cc3c(cc2s1)OCCO3 | 81 | 5% | . | . | -4% | ?
c1ccc(CNc2nc3ccccc3[nH]2)cc1 | 88 | . | ? | ? | 4% | 9%
Cc1ccc(C)c(-c2cc(C(=O)NCc3cccs3)c3ccccc3n2)c1 | -12 | -17% | -4% | -21% | 1% | 13µM*
Cn1cccc1/C=N/NC(=O)c1sc2ccccc2c1Cl | -102* | 37% | 16% | -21% | -3% | -15%
CCOc1cc(NC(=S)Nc2cccc(OC)c2)c(OCC)cc1NC(=O)c1ccc(C)cc1 | 1 | 13% | ? | 1% | -10% | ?
O=C1c2ccccc2S(=O)(=O)c2cc(N3CCN(C(=O)c4ccccc4)CC3)ccc21 | -12 | 40µM* | . | . | . | ?
CCN(CC)C(=O)CSc1ncnc2sc(-c3ccccc3)cc12 | -38 | -40% | ? | -1% | -3% | 13µM*
Cn1c(=O)n(CCc2ccccc2)c(=O)c2c1nc1n2CCCN1Cc1ccccc1 | 16 | 20µM* | ? | 16µM* | 1% | 16%
CCC1(C2CCN(Cc3cccc(Cl)c3)CC2)NC(=O)N(CC2COc3ccccc3O2)C1=O (stereo unspecified) | . | -11% | . | . | . | .
O=C(Nc1ccc(F)c(Cl)c1)C1CCCN1S(=O)(=O)c1ccc(F)cc1 (stereo unspecified) | -6 | ? | -12%[46.1 µM] | 0%[46.1 µM] | . | .
COc1ccc(S(=O)(=O)Nc2ccc3c(c2)N(C(C)=O)CCC3)cc1 | -62* | ? | -27% | ? | . | ?
CCc1cc2c(=O)[nH]c(N3CCCC3)nc2s1 | 10 | 51% | 21% | ? | -7% | 8%
O=C(OCc1cn([C@@H]2C[C@H](c3ccccc3)N(CC3CCCCC3)C[C@@H]2O)nn1)c1ccccc1 | . | . | . | -9%[46.1 µM] | . | .
O=C(N/N=C/c1ccc(Br)s1)c1ccncc1 | -17 | 14% | ? | ? | -1% | -15%
